Screening data: PubChem, several laboratories
In the library only some 1.3% were active in any assay of this set; here they are far more common.
RAD52 inh = RAD52 DNA annealing inhibitors, primary screen, biochemical, FRET, single point, set 2 | AID 651710, 2012 | hit rate 0.46% among 360,000 | inhibition, % at 18.7 µM | recombinant RAD52 DNA annealing, FRET fluorescence;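 active = every replicate showing at least 50% inhibition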
RAD54 branch = inhibitors of human RAD54 branch migration, primary screen, biochemical, fluorescence, single point; DNA repair and recombination protein RAD54-like (Homo sapiens), Q92698; RAD54 Holliday junction branch migration, FAM/BHQ fluorescence; inhibition, % at 10.4 µM; hit rate 0.14% among 360,000;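 active = mean normalized replicate activity at least 40 and at least half of replicates scoring 40 or more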;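 note: 0% = median of neutral control wells and 100% = median of positive control wells; inhibitors cause a drop in the FAM fluorescence signal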
MIN6 prolif-1 = inducers of MIN6 beta-cell proliferation, primary screen, ATP luminescence, uHTS; hit rate 0.29% among 330,000; proliferation, % at 10 µM; AID 2380, 2010; MIN6 cells proliferation, ATPlite luminescence, 48 h; cells starved in 0.2% serum; 100% = growth in 10% serum;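 active = compounds whose signal lies at least 3.5 SD above the mean of all wells on their plate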;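 note: 0% = DMSO-treated cells in low-serum medium and 100% = 10% serum control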
PREPL inh = PREPL enzyme inhibitors, primary screen, biochemical, fluorescence polarization; recombinant PREPL, fluorescence polarization activity-based probe; inhibition, % at 5.96 µM; Prolyl endopeptidase-like (Homo sapiens), Q4J6C6; AID 2751, 2010; hit rate 0.68% among 320,000; in the data active = inhibition above about 43%;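 note: 0% = enzyme with DMSO and 100% = wells lacking enzyme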
Target sequence (Q4J6C6 whole entry, looked up): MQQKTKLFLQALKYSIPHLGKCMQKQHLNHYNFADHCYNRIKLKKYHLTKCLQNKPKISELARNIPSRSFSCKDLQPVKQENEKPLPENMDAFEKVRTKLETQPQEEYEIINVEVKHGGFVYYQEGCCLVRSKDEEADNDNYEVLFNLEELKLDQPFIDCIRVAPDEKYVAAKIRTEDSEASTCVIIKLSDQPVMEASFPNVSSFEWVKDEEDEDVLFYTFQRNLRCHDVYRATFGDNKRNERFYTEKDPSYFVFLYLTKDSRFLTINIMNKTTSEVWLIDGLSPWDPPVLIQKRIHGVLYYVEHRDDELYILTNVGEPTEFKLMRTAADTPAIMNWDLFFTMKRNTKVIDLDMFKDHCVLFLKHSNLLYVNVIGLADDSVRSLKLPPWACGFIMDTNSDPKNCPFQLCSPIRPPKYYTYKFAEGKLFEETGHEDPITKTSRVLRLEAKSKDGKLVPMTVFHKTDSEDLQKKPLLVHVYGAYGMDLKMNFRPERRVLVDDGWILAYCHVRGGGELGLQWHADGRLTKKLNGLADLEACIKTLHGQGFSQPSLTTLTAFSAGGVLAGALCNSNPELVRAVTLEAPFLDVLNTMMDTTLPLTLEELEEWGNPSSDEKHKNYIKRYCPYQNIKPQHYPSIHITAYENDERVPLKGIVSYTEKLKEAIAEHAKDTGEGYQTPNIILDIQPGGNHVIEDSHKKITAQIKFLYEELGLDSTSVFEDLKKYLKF
UBC13 inh = UBC13 polyubiquitin chain formation inhibitors, primary screen, biochemical, TR-FRET, uHTS; inhibition, % at 20 µM; hit rate 0.47% among 330,000; AID 485273, 2010; in the data active = inhibition above about 45%, passing the limit was not always enough
FID counter = compounds displacing fluorescent DNA intercalator, primary screen, artefact control for HCV NS3 helicase inhibitor project, biochemical, FID fluorescence; DNA fluorescent intercalator displacement; inhibition, % at 7.9 µM; hit rate 0.17% among 290,000; in the data active = inhibition above about 37%;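 note: 0% = vehicle and 100% = reference compound; higher means more ethidium bromide displaced from hairpin DNA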
MIN6 prolif-2 = inducers of beta-cell proliferation in MIN6, confirmation, MIN6 cells, mouse; shares compounds with MIN6 prolif-1; ATPlite luminescence, 48 h; cells kept in 0.2% serum; scaled between 0.2% and 10% serum; proliferation increase, % at 50 µM; 920 tested, under 10 active; AID 463095, 2010;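 active = proliferation increase above 40% at any of the four tested concentrations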
An asterisk follows results filed as active; ? = inconclusive; . = no result given.

SMILES | RAD52 inh | RAD54 branch | MIN6 prolif-1 | PREPL inh | UBC13 inh | FID counter | MIN6 prolif-2
CN(C)c1ncc(CN2CCC(CO)(CCCc3ccccc3)CC2)s1 | -5 | 3 | 7.3* | 17 | -1 | -1 | -3
COCC#Cc1cnc2c(c1)C(=O)N([C@@H](C)CO)C[C@H](C)[C@@H](CN(C)Cc1ccc3c(c1)OCO3)O2 | -19 | -10 | . | . | . | . | .
C[C@@H](NC(=O)C[C@@H]1C[C@@H]2c3cc(NC(=O)c4ccc5c(c4)OCO5)ccc3O[C@@H]2[C@H](CO)O1)c1ccccc1 | 2 | 0 | . | . | . | . | .
CCOc1ncccc1C(=O)Nc1ccc2c(C)cc(=O)oc2c1 | . | 3 | 8.1* | -3 | -8 | -5 | 3
O=C(N[C@@H]1CC[C@H](CCNS(=O)(=O)c2ccc(F)cc2)O[C@@H]1CO)C1CCOCC1 | -5 | 0 | . | . | . | . | .
CCOc1cc(N2CCOCC2)c(OCC)cc1NC(=O)c1cnccn1 | -16 | 4 | 9.3* | 5 | -5 | . | 3
O=C(Cc1ccccn1)N[C@H]1CC[C@H](CCn2cc(-c3ccccc3)nn2)O[C@@H]1CO | -18 | -2 | . | . | . | . | .
CN(CC(=O)Nc1c(Cl)cccc1Cl)C(=O)CCNS(=O)(=O)c1ccccc1C(F)(F)F | -11 | -2 | 12* | -6 | 2 | . | 0
CS(=O)(=O)N1CCC(C(=O)NCc2ccco2)CC1 | . | -19 | 7.7* | -3 | -2 | 6 | -3
CC=Cc1ccc2n(c1=O)C[C@H]1[C@H](CO)[C@@H](C(=O)NCC)[C@@H]2N1Cc1nccs1 (mixture of isomers) | -14 | 6 | . | . | . | . | .
Cn1nc(OCC(=O)O)cc1C(F)(F)F | -6 | . | 6.3* | -7 | 0 | 0 | 7
CN(C)c1ccc2nc3ccc(=O)cc-3sc2c1 | -82 | -4 | . | . | . | . | .
CCCNC(=O)[C@H]1[C@H](CO)[C@H]2Cn3c(ccc(-c4ccc(F)cc4)c3=O)[C@@H]1N2CC | -11 | -7 | . | . | . | . | .
O/N=C/c1cn(-c2ccccc2)nn1 | -9 | . | 7.6* | 0 | 3 | -8 | 2
Cc1cc2nc(C)c(=O)n(C)c2cc1C | . | . | 7.3* | -4 | 14 | -2 | 2
CCn1c(Oc2ccc(F)cc2)nc2c1c(=O)n(C)c(=O)n2C | 6 | 1 | 7.3* | 4 | 14 | -2 | 6
Cc1ccc(NC(=O)c2cnc(SCC(=O)c3ccccc3)n(C)c2=O)cc1 | . | 5 | -1 | 7 | ? | . | .
CN(C)c1ccc(/C=C/c2cccc[n+]2[O-])cc1 | -216 | -20 | -1 | 7 | -3 | -5 | .
O=C(O)/C=C\C(=O)Nc1ccc(N2CCN(c3cccc(Cl)c3)CC2)cc1 | -14 | . | -1 | 28 | -8 | 9 | .
CCOC(=O)C1CCN(C(=O)CCC2CCCC2)CC1 | -42 | -3 | 6.1* | -3 | -10 | -30 | 0
CC(=O)N1CCN(c2ccc(NCc3ccccc3)cc2)CC1 | . | . | -3 | 38 | -2 | -11 | .
Oc1ccccc1Nc1nc(NCC2CCCO2)c2ccccc2n1 (stereo not given) | . | . | -5 | 9 | 0 | 18 | .
O=C(c1ccco1)N1CCN(c2ccc([N+](=O)[O-])c(N3CCOCC3)c2)CC1 | -8 | . | 9.7* | 5 | -18 | -9 | 1
COc1cc2[nH]c3c(Cl)ncnc3c2cc1OC | . | 40 | 5 | 4 | 27 | 2 | .
COc1ccc(/C=N/NC(=O)CCOc2ccccc2C)cc1OC | -15 | . | 2 | -4 | -9 | -23 | .
SMILES | RAD52 inh | RAD54 branch | MIN6 prolif-1 | PREPL inh | UBC13 inh | FID counter | MIN6 prolif-2
COc1ccc(-c2csc(NC(=O)CCN3C(=O)C4CC=CCC4C3=O)n2)cc1OC (stereo not given) | -67 | -16 | 13* | 15 | 2 | . | -4
CN1[C@@H]2c3cccc(=O)n3C[C@H]1[C@H](CO)[C@H]2C(=O)NCC1CCCCC1 | 1 | 2 | . | . | . | . | .
COc1ccc(S(=O)(=O)N[C@H]2CC[C@@H](CC(=O)N3CCN(c4ccccc4)CC3)O[C@H]2CO)cc1 | -10 | 6 | . | . | . | . | .
Cc1noc(C)c1NC(=O)NCC[C@@H]1CC[C@H](NC(=O)c2ccccc2)[C@H](CO)O1 | 4 | -3 | . | . | . | . | .
CO[C@H](CN(C)S(=O)(=O)c1cccc(Cl)c1)[C@H](C)CN([C@H](C)CO)S(=O)(=O)c1cccc(Cl)c1 | 0 | -3 | . | . | . | . | .
CCO[C@H]1OC(C(=O)N2CCCC2)=C[C@@H](c2ccc(Br)cc2)[C@@H]1CCCO | -3 | 9 | . | . | . | . | .
Cc1ccsc1C(C(=O)NC(C)(C)C)N(Cc1ccco1)C(=O)c1csnn1 (stereo not given) | -7 | -7 | 10* | 1 | 4 | -22 | 0
CCCn1c(SCC(=O)c2c(C)[nH]c(C)c2C(=O)OCC)nc2ccccc21 | -4 | 2 | 6.8* | -1 | 6 | -35 | -4
C[C@H](CO)N1C[C@H](C)[C@@H](CN(C)Cc2ccc(-c3ccccc3)cc2)Oc2c(NS(=O)(=O)c3ccc(Cl)cc3)cccc2C1=O | -2 | -3 | . | . | . | . | .
CCn1c(=O)c2cc(C(=O)NCCC(C)C)sc2c2ccccc21 | 0 | -5 | -3 | 18 | 14 | -22 | .
CC(C)NC(=O)Nc1ccc2c(c1)C(=O)N([C@H](C)CO)C[C@@H](C)[C@@H](CN(C)Cc1ccc(C(F)(F)F)cc1)O2 | 10 | -2 | . | . | . | . | .
CC(C)(C)N(NC(=O)OCc1ccccc1)C(=O)c1ccccc1Cl | -9 | 2 | 0.0* | -10 | 6 | -6 | -4
COc1cccc(CN2C[C@@H]3N[C@H](C2)C3c2ccc(-c3ccncc3)cc2)c1 (stereo not given in full) | -8 | . | . | . | . | . | .
O=C1CSC(c2ccccc2)N1CCc1ccccc1 (stereo not given) | 0 | 0 | 7.5* | -9 | -1 | -12 | 0
OC[C@H]1[C@@H](c2ccc(C#CC3(O)CCCC3)cc2)[C@@H]2CN(Cc3ccccc3F)CCCCN12 | 4 | 2 | . | . | . | . | .
CCC(C)(C(=O)NC1CCCC1)N(Cc1ccco1)C(=O)Cc1cccs1 (stereo not given) | . | -3 | 12* | -4 | 4 | -21 | -2
COCC1CCCCN1C(=O)c1ccc(OC)c(OC2CCN(C(C)C)CC2)c1 (stereo not given) | -18 | -10 | 4.8* | -3 | -1 | 2 | -2
CCN(CC)CCOc1ccc(Br)cc1 | . | -7 | -1 | -4 | -2 | 9 | .
O=C(CC1CC1)N1CC[C@@H]2[C@H]1c1cc(-c3cccc(F)c3)ccc1N[C@@H]2CO | -173 | -8 | . | . | . | . | .
